This excerpt belongs to a sample that is enriched for hits.
HT1080-NT tox: kills 2HG-producing HT-1080-NT fibrosarcoma cells; HT-1080-NT fibrosarcoma viability, CellTiter-Glo ATP luminescence, 48 h; Potency, µM (doses to about 46.1 µM), hits mostly cytotoxic; actives 1.6% (n = 360,000); AID 686970;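 also: NT is the 2HG producing partner of a matched IDH1 knockdown line; nearly all actives have a fitted effect of over 55% in size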
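Compounds were tested in concentration-response format on HT-1080-NT cells for 48 hours at 37 degrees C. Cell viability came from CellTiter-Glo luminescence; curves were classified by r2, response magnitude and activity.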
IL1B secr inh: blocks inflammasome-driven IL-1 beta release. THP-1 LPS/ATP IL-1B secretion, AlphaLISA, 16 h; stronger effect = lower value. activity change, % at 57.5 µM. actives 4.7% (n = 360,000). AID 743279; in the data active = activity change below about -50%; inconclusive = mostly about -30% to -49%
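Secreted IL-1B measured by AlphaLISA bead assay after 16 h compound exposure of THP-1 cells; compounds (final up to 57.5 uM) added 1 h before LPS (250 ng/mL) and ATP (1.25 mM) stimulation; lower signal means less secretion.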
DT40 TDP1 CPT: DT40-hTDP1 cell growth loss with CPT. actives 12% (n = 420,000). Potency, µM (series often up to 46.2 µM), usual class: inhibitors. chicken DT40 Tdp1-/-;hTDP1 cells + 20 nM CPT, ATP luminescence, 48 h; also: nearly all actives have a fitted effect of over 55% in size
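Chicken DT40 Tdp1-/- cells complemented with human TDP1, 400 cells/well, exposed to compounds plus 20 nM camptothecin for at least 48 h at 37 C; viability read as ATP content by CellTiter-Glo luminescence.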
HT1080 IDH1KD tx: kills HT-1080 cells with IDH1 knockdown; HT-1080 IDH1 knockdown viability, ATP luminescence, 48 h; Potency, µM (titrated, usually from 46.1 µM), hits mostly cytotoxic; actives 2% (n = 360,000); AID 686971
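IDH1KD HT-1080 cells, 750/well, RPMI + 5% FBS; compound pinned after 2 h settling; 48 h, 37 °C; CellTiter-Glo luminescence; % activity normalised to DMSO and no-cell wells; curves fitted, classed by r2 and efficacy.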
DT40 TDP1 no CPT: qHTS for Inhibitors of human tyrosyl-DNA phosphodiesterase 1 (TDP1): qHTS in cells in absence of CPT; actives 15% (n = 420,000); Potency, µM (doses to about 46.2 µM), most hits filed as inhibitors; DT40 Tdp1-/- hTDP1 cells, no CPT, ATP luminescence, 48 h; also: nearly all actives have a fitted effect of over 55% in size
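Luminescent ATP content (CellTiter-Glo) served as the growth readout. Knockout chicken DT40 cells expressing human TDP1 were exposed to compounds without camptothecin for a minimum 48 hr at 37 °C.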
ALOX12 inh: inhibitors of human 12S-lipoxygenase ALOX12; actives 1.1% (n = 580,000); P18054; purified 12hLO, xylenol orange hydroperoxide absorbance; Potency, µM (top dose mostly 108 µM), most hits filed as inhibitors
Target sequence (P18054 whole entry, looked up): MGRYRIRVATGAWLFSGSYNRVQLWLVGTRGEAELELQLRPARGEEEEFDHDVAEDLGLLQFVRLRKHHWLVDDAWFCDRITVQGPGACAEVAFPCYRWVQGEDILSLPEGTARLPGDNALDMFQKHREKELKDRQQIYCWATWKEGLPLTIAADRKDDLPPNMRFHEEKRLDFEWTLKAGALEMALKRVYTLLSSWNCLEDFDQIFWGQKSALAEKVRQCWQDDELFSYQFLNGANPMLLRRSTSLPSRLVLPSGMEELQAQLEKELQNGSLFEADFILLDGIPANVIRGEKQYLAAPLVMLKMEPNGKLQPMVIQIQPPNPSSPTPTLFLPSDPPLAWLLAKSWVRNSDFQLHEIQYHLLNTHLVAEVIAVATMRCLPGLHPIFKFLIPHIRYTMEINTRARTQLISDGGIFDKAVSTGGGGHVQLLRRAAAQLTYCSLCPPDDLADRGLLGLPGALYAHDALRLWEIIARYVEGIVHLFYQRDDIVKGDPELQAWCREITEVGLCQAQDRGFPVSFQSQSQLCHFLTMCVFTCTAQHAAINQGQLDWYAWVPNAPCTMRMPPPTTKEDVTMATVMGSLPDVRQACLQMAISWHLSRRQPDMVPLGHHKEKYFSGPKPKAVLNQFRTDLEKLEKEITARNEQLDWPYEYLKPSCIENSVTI
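Purified human 12hLO (150 nM final) in 25 mM Hepes, 0.01% Triton X-100, pH 7.0 was preincubated 15 min at room temperature with compound. Then 40 uM arachidonic acid was added, 30 min. Hydroperoxide was read by Fe-XO absorbance ratio 573/405 nm.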
Numbers stand for hits; – = inactive; ? = inconclusive; · = no result shown; [ ] = remark or other dose. Unless noted, calls follow the shape of the dose curve; as a rule, active = well fitted curve in the direction sought with a large enough effect; inconclusive = small, poorly fitted or top-dose-only effect, or another doubt; inactive = no such curve, though single readings can be large; an effect the other way counts as inactive or inconclusive.

SMILES	HT1080-NT tox	IL1B secr inh	DT40 TDP1 CPT	HT1080 IDH1KD tx	DT40 TDP1 no CPT	ALOX12 inh
CCOC(=O)c1ccccc1NC(=O)c1cc2sccc2n1C	–	–	–	–	–	–
Cc1ccc(C2C3=C(NCCN=C3c3ccccc3)C(=O)N2c2ccccc2)cc1 (configuration not stated)	11µM	-63	21µM	?	23µM	–
COc1ccc(CNCC(O)COc2cccc3c2OC(C)(C)C3)cc1 (configuration not stated)	?	?	9.2µM	–	8.2µM	–
O=C(NCc1ccccc1)C(c1ccco1)N1CCN(CCN2CCOCC2)CC1 (configuration not stated)	·	·	·	·	·	–
CN1CCN(c2ccccc2NC(=O)c2ccc(-c3ccccc3)cc2)CC1	?	-59.3	?	?	16.4µM	?
CCOc1cccc(C(=O)Nc2cccc(-c3nnc(-c4ccccc4)o3)c2)c1	–	-73	15µM	–	18µM	–
Cc1nc2ccc(NC(=O)c3cccc(S(=O)(=O)N4CC(C)OC(C)C4)c3)cc2s1 (configuration not stated)	–	–	7.3µM	–	12µM	–
COc1cc(Cn2c3ccc(NC(=O)CCc4cccnc4)cc3c(=O)n2C)ccc1F	–	–	9.2µM	–	?	–
COc1ccccc1-c1c(C)[nH]n2c(=O)c(Cc3ccccc3)c(C)nc12	–	–	?	–	?	–
CC1(C(=O)O)CCCN1C(=O)c1ccc(Cl)cc1Cl (configuration not stated)	–	–	?	?	–	–
Cc1cn2c(=O)cc(COc3cccc(NC(=O)c4ccccc4Cl)c3)nc2s1	·	·	?	·	13µM	–
Cc1ccc(Cl)cc1NC(=O)C1CCN(c2nnc(C)c3c(C)n(-c4ccccc4)nc23)CC1	·	·	8.2µM	·	10.3µM	–
CCCN1C(=O)c2ccccc2NC1c1ccc(Cl)cc1 (configuration not stated)	–	–	–	–	–	?
CC(=O)c1cccc(Nc2nc(-c3ccccc3Cl)nc3ccccc23)c1	·	·	14.6µM	·	10.3µM	–
Cn1c(=O)c2c(ncn2Cc2cccc3ccccc23)n(C)c1=O	·	·	·	·	·	–
Cc1cccc(N2CCN(S(=O)(=O)c3ccc(-c4cnc(C5CC5)o4)cc3)CC2)c1C	·	·	18.4µM	·	13µM	?
O=C(NCc1cccnc1-n1cccn1)c1cccc(NC(=O)c2cccs2)c1	·	·	·	·	·	–
COc1ccc(CN2C(=O)CCC2(C)c2nnnn2-c2c(C)cccc2C)cc1OC (configuration not stated)	–	–	16µM	–	18µM	–
Cc1ccc(NS(=O)(=O)c2cc([N+](=O)[O-])ccc2NNC(=S)Nc2cccc(Cl)c2)c(C)c1	?	–	?	?	?	·
Cc1cccc(C(=O)N2CCCCCCNC(=O)CC2c2ccccc2)c1 (configuration not stated)	·	·	·	·	·	–
NC(=O)c1ccc(N=Cc2ccc([N+](=O)[O-])s2)cc1	?	-108	5.2µM	–	3.3µM	–
O=C(NCC1CCN(c2cc(-c3ccccc3)[nH]n2)CC1)c1n[nH]c2c1CCCC2	·	·	·	·	·	–
Cn1cc(CNS(=O)(=O)c2cccc(C(=O)NCC3CCOC3)c2)cn1 (configuration not stated)	·	·	·	·	·	–
CCn1nc(C(C)C)cc1C(=O)N1CCCC(CO)(Cc2ccc(F)cc2F)C1 (configuration not stated)	–	–	23µM	–	?	–
C[C@@H]1CC=C[C@@H]2[C@H]1C(=O)N(Cc1ccccc1)[C@H]2c1ccccc1Br	?	–	18µM	?	16µM	–
SMILES	HT1080-NT tox	IL1B secr inh	DT40 TDP1 CPT	HT1080 IDH1KD tx	DT40 TDP1 no CPT	ALOX12 inh
CC(Oc1ccc(F)cc1)C(=O)N1CCN(c2nccs2)CC1 (configuration not stated)	·	·	·	·	·	–
CCOC(=O)CSc1nc2ccccc2c(=O)n1CC1CCCC1	–	–	10µM	–	15µM	–
Cc1ccnc(NCn2nnc3ccccc32)c1	–	–	16.4µM	–	?	–
O=C(NC1CCCCC1)C(c1cccnc1)N(C(=O)c1ccc(Cl)nc1)C1CCCCC1 (configuration not stated)	–	–	–	–	–	–
O=C(Cc1ccsc1)N1CCC(c2nc(C3CCOCC3)no2)C1 (configuration not stated)	·	·	·	·	·	–
Cc1cccc(NNC(=S)Nc2c(C)cccc2C)c1	?	-102	?	?	?	?
N#CC1=C(N)Oc2cc(N)ccc2C1c1ccccc1F (configuration not stated)	15µM	–	7.3µM	16µM	8.2µM	–
CCc1noc(-c2cccn3c(CNC(=O)Cc4ccc(C)cc4)nnc23)n1	·	·	·	·	·	–
O=C(Cn1cnc2c(nnn2Cc2ccc(F)cc2)c1=O)NCc1ccc(F)cc1	?	–	?	18µM	?	–
Nc1nc(N)c2c(OCc3ccc(C(F)(F)F)cc3)cccc2n1	·	·	5µM	·	3.2µM	·
CCOc1cc(C#N)c(NC(=O)c2cccnc2)cc1OCC	?	–	1.3µM	5.2µM	1.8µM	–
COc1cccc(C(=O)CC2c3c(c(Br)c4c(c3OC)OCO4)CCN2C)c1 (configuration not stated)	·	·	–[9.04 µM]	·	–[9.04 µM]	–
CCN(CC)C(=O)C[C@@H]1c2nc(NC(=O)c3ccco3)sc2C[C@@H]2[C@](C)(CO)[C@H](O)CC[C@]21C	·	·	·	·	·	–
CCn1c(N2CCN(Cc3ccc(Cl)c(Cl)c3)CC2)nc2c1c(=O)[nH]c(=O)n2C	·	·	·	·	·	–
Cc1cccc(N(Cc2cc(=O)[nH]c3ccccc23)C(=O)CCl)c1	21µM	-107	4.1µM	?	5.2µM	?
CCOc1ccc(C(=O)Nc2cccc(-c3cc4ccccc4oc3=O)c2)cc1[N+](=O)[O-]	–	–	23µM	–	23µM	–
O=C(NCc1ccccc1)c1c2c(nc3ccccc13)C(=O)N(C1CCCCC1)C2	·	·	16µM	·	18µM	–
Cc1ccccc1CS(=O)Cc1ccccc1F (configuration not stated)	·	·	·	·	·	–
CCOc1cc(C=O)ccc1OCc1ccccc1	·	·	·	·	·	–
O=c1oc2ccccc2cc1-c1nc2ccccc2o1	–	–	?	–	–	–
